Laboratory results as given in PubChem BioAssay (NCATS).
Records with an inconclusive call do not appear. The source made the active and inactive calls. The call rests on the fitted dose curve; in most records, active means well fitted curve in the direction sought with a large enough effect; inconclusive means small, poorly fitted or top-dose-only effect, or another doubt; inactive means no such curve, though single readings can be large; an effect the other way counts as inactive or inconclusive.

Columns and labels:
[1] = Cell Viability - N2a (AID 540); further: nearly all actives have a fitted effect of over 45% in size
Method in brief: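 CellTiter-Glo ATP luminescence, read 20 min after reagent at room temperature, reported viability following 40 h compound treatment at 37 °C. N2a mouse neuroblastoma cells seeded 1500/well; Hill equation gave AC50.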

[2] = Cell Viability - NIH 3T3 (AID 541); further: nearly all actives have a fitted effect of over 25% in size
Method in brief: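 Intracellular ATP (CellTiter-Glo luminescence, 20 min at room temperature) measured after 40 hr compound exposure at 37 °C of 1000 NIH 3T3 mouse fibroblasts/well in complete medium; AC50 derived by Hill-equation modelling of qHTS concentration-response curves.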

[3] = Cell Viability - HUV-EC-C (AID 542); further: nearly all actives have a fitted effect of over 35% in size
Method in brief: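 CellTiter-Glo luminescence measured ATP loss in HUV-EC-C cells (1000/well) after 40 hr compound exposure at 37 °C, in complete culture medium. Concentration-response data were Hill-fitted to give AC50.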

[4] = Cell Viability - H-4-II-E (AID 543); further: nearly all actives have a fitted effect of over 35% in size
Method in brief: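 CellTiter-Glo luminescence (intracellular ATP) measured after 40 h compound exposure at 37 °C in H-4-II-E rat hepatoma cells seeded at 1500/well. Values are AC50s fitted with the standard Hill equation.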

[5] = Cell Viability - SH-SY5Y (AID 544); further: nearly all actives have a fitted effect of over 55% in size
Method in brief: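 Cytotoxicity measured via ATP-dependent luciferase luminescence (CellTiter-Glo) following 40 h, 37 °C exposure of 1500 SH-SY5Y cells per well. Concentration-response data were fitted with the standard Hill equation to give AC50.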

[6] = Cell Viability - Renal Proximal Tubule (AID 545); further: nearly all actives have a fitted effect of over 40% in size
Method in brief: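 In this qHTS format, normal rat kidney-derived proximal tubule cells in complete culture medium receive compound titrations, then sit 40 hours at 37 °C before luciferase-based ATP quantitation; potency is reported as AC50 from concentration-response curves.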

Measured: Potency

O=c1[nH]cnc2[nH]ncc12
inactive: [1] | [2] | [3] | [4] | [5] | [6]
